# The list is not random: actives were taken first. Their share in the collection is about 10%.
# GPT2 inhibitor = inhibitors of human GPT2 alanine aminotransferase; Q8TD30; Recombinant GPT2, coupled pyruvate oxidase/HRP Amplex Red fluorescence; hit rate 0.25% among 100,000; Potency, µM (doses to about 57.7 µM), inactives show at the top dose activity change, negative = inhibition, actives largely listed as inhibitors; note: % is set by controls: 0 for no effect and ±100 for the full control effect; nearly all actives have a fitted effect of over 60% in size
#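 Inhibition is scored from Amplex Red fluorescence generated when pyruvate oxidase and HRP act on pyruvate released by GPT2. Reactions contain 10ng/uL enzyme, 250uM a-KG and 2mM L-alanine and run 30 min at room temperature.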
# FLuc inh-1 = inhibitors of firefly (Photinus pyralis) luciferase. AID 1347043. P08659. purified P. pyralis luciferase, luminescence, biochemical. hit rate 2.5% among 76,000. Potency, µM (highest dose often 115 µM), usual class: inhibitors; note: % is set by controls: 0 for no effect and ±100 for the full control effect; nearly all actives have a fitted effect of over 65% in size
#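 Purified 10nM P. pyralis luciferase with 10uM D-luciferin and 10uM ATP in 50mM Tris acetate pH 7.5, 10mM Mg acetate, 0.01% Tween-20, 0.05% BSA. qHTS titration; luminescence read by CCD imager.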
# HEK cytotox = kills HEK 293 cells; HEK 293 viability, ATP luminescence (CellTiter-Glo), 48-72 h; Potency, µM (titrated, usually from 115 µM), for the others: top-dose activity change, negative = cytotoxicity, most hits filed as inhibitors; hit rate 6.6% among 94,000; AID 1345083; note: % is set by controls: 0 for no effect and ±100 for the full control effect; nearly all actives have a fitted effect of over 60% in size
#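 250 HEK 293 cells/well; compound by pintool; incubated 48 or 72 hr at 37 degree Celsius; CellTiter-Glo added, 10 min RT, luminescence imaged.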
# NPR1 antag = blocks ANP-stimulated signaling of human Npr1 receptor; P16066; HEK293 hNpr1 GloSensor cGMP, ANP-stimulated luminescence; Potency, µM (top dose mostly 46.3 µM), for inactives: at the top dose activity change, negative = inhibition, usual class: inhibitors; hit rate 1.6% among 76,000; AID 1347048; calls by dose curve; note: % is set by controls: 0 for no effect and ±100 for the full control effect; nearly all actives have a fitted effect of over 60% in size
#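 Compound pre-incubated 30 min at room temperature on GloSensor-loaded HEK293 cells stably carrying hNpr1 and the pGS-40F cGMP biosensor. Stimulation uses hNppA at 0.1 nM final; luminescence is taken at baseline and 20 min post-agonist.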
# 3T3 cytotox = cytotoxic compounds in NIH 3T3 cells; Potency, µM (doses to about 96.7 µM), for inactives: top-dose activity change, negative = cytotoxicity, actives largely listed as inhibitors; hit rate 4.3% among 94,000; NIH 3T3 viability, CellTiter-Glo ATP luminescence, 48-72 h; note: % is set by controls: 0 for no effect and ±100 for the full control effect; nearly all actives have a fitted effect of over 55% in size
#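 Luminescent ATP readout (CellTiter-Glo, 10 min RT) after 48 or 72 hr compound exposure of NIH 3T3 cells seeded at 400 cells/well in 1536-well format; quantitative HTS.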
# FLuc SDR no ATP = firefly luciferase binding stabilization, ATP absent | Potency, µM (series often up to 32.7 µM), for the others: at the top dose activation (signal gain), hits mostly activators | shares compounds with FLuc inh-1 | hit rate 7.8% among 1,300 | Purified FLuc-C-HiBiT, Nano-Glo HiBiT luminescence, no ATP; note: nearly all actives have a fitted effect of over 55% in size
# FLuc SDR ATP = firefly luciferase binding stabilization, ATP added. AID 1963319. purified FLuc-C-HiBiT + ATP, HiBiT complementation luminescence. shares compounds with FLuc inh-1. hit rate 8.7% among 1,300. Potency, µM (highest dose often 32.7 µM), without a hit: at the top dose activation (gain of signal), usual class: activators;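 note: signal reports ligand binding via conformational change of the enzyme rather than luciferase catalysis; % of control where 0% means no effect; nearly all actives have a fitted effect of over 55% in size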
# FLuc inh-2 = blocks firefly luciferase enzymatic activity; shares compounds with FLuc inh-1; purified FLuc-C-HiBiT enzyme, luciferin luminescence; Potency, µM (series often up to 32.7 µM), without a hit: top-dose activity change, negative = inhibition, usual class: inhibitors; hit rate 42% among 1,300; note: % is set by controls: 0 for no effect and ±100 for the full control effect; nearly all actives have a fitted effect of over 70% in size
# Numbers without * were called inactive; i = inactive; ? = inconclusive; nt = no result shown; [ ] = another dose, or the depositor's remark. Unless noted, calls come from the whole dose curve; as a rule, active = well fitted curve in the direction sought with a large enough effect; inconclusive = small, poorly fitted or top-dose-only effect, or another doubt; inactive = no such curve, though single readings can be large; an effect the other way counts as inactive or inconclusive. Potency is the fitted concentration of half-maximal effect.
SMILES,GPT2 inhibitor,FLuc inh-1,HEK cytotox,NPR1 antag,3T3 cytotox,FLuc SDR no ATP,FLuc SDR ATP,FLuc inh-2
O=C(Nc1cnc(-c2ccccc2)nc1)c1ccc(F)c(F)c1,i,i,10%,3%,i,nt,nt,nt
COc1ccccc1C(=O)N1CCC(c2n[nH]c(=O)n2-c2ccccc2)CC1,-1%,i,-1%,14%,-4%,nt,nt,nt
COc1ccc(OCC(=O)Nc2cccc(-c3nc4ccccc4s3)c2C)cc1,nt,nt,nt,nt,nt,27%,16%,7.9µM*
CC[C@H]1CN(S(=O)(=O)c2ccc(OC)cc2)CC[C@H]1CC(=O)NCc1ccc(OC)cc1,-8%,i,-10%,6%,?,nt,nt,nt
Cn1ncc2c(C(=O)NCCc3ccc(F)cc3)cc(-c3ccc(Cl)cc3)nc21,i,nt,?,nt,-13%,nt,nt,nt
Cc1nn(-c2ccccc2)c2c1C(C(C)C)N(C1CCCN([S+](=O)([O-])c3cccs3)C1)C2=O (stereo not given),nt,nt,?,nt,-20%,nt,nt,nt
Cc1ccc(-n2c(C3CCN(C(=O)COc4cccc(C)c4)CC3)n[nH]c2=O)cc1,1%,i,1%,-14%,?,nt,nt,nt
CNC(=O)c1ccc2c(c1)NC(C)(CNc1ccccc1)CO2 (stereo not given),i,i,?,-4%[70.6 µM],-24%[138 µM],nt,nt,nt
O=C(NCc1cccs1)C1CCN(C(=O)c2ncn3c2COC(c2ccccc2)C3)CC1 (stereo not given),3%,6.3µM*,4%,-15%,-2%,13%,2.2µM*,2.5µM*
O=C1NC2(CCN(C(=O)Cc3ccccc3)C2)Oc2ccccc21 (stereo not given),i,i,?,0%[70.6 µM],?,nt,nt,nt
COc1ccccc1C(=O)NCCn1ccn2nc(-c3ccc(C)cc3C)cc2c1=O,-11%,10µM*,?,-26%,?,19%,13%,?
Cc1ccc(-c2cc(C(=O)O)n(C)c2)cc1,i,16µM*,0%,-14%,-29%,11%,?,?
N#Cc1c(NC(=O)c2cccc3ccccc23)sc2c1CCCC2,-7%,nt,nt,nt,nt,12%,8%,-20%
COc1ccc(CNC(=O)c2cc(-c3ccc(C(F)(F)F)cc3)nc3c2cnn3C)cc1,nt,nt,-32%,nt,?,nt,nt,nt
CCOC(=O)c1ccc(NC(=O)c2nsc3ccccc23)cc1,nt,nt,nt,nt,nt,26%,20%,3.5µM*
Cc1ccc(-c2nc3ccccc3s2)cc1NC(=O)COc1ccccc1,nt,nt,nt,nt,nt,13%,8%,-9%
O=c1n(CC2CC2)nc2n1CCC(NS(=O)(=O)c1ccc3c(c1)OCCO3)CC2 (stereo not given),4%,nt,-11%,nt,-15%,nt,nt,nt
CCCNC(=O)c1cccc2c1CCN2S(=O)(=O)c1ccc(C)cc1,?,i,?,?,?,nt,nt,nt
Cc1nn2c(c1-c1ccccc1Oc1ccccc1)N(C(=O)c1ccnn1C)CCC2,2%[88.5 µM],i,?,-15%[70.6 µM],-23%[138 µM],nt,nt,nt
O=C(Nc1cnc(-c2ccccc2)nc1)c1cccc(F)c1,i,?,-16%,-4%,4%,nt,nt,nt
O=C(CCn1cccn1)NC1CCCc2nc(-c3ccccc3)ncc21 (stereo not given),i,i,-3%,7%,3%,nt,nt,nt
CNC(=O)c1ccc(NC(=O)c2nc(C(O)c3ccccc3F)oc2C)cc1 (stereo not given),0%[88.5 µM],i,?,-1%[70.6 µM],-33%[138 µM],nt,nt,nt
CC(C)(Oc1nn(CCN2CCOCC2)c2ccccc12)C(=O)NCc1ccccc1,-16%[88.5 µM],i,?,-11%[70.6 µM],-12%[138 µM],nt,nt,nt
CCOc1ccccc1NC(=O)Cn1c(=O)c(-c2noc(C)n2)c2n(c1=O)CCCCC2,-17%,i,1%,-6%,4%,nt,nt,nt
O=C(c1ccc[nH]1)N1CCC(n2cc(-c3nc(C4CC4)no3)nn2)C1 (stereo not given),i,i,-3%,-16%,-20%,nt,nt,nt

# Screening results deposited in PubChem by National Center for Advancing Translational Sciences (NCATS).
